This passage reports Potency results from PubChem BioAssay AID504434 (National Center for Advancing Translational Sciences (NCATS), 2011).

The assay is described as follows: Secondary Assay for lipid storage modulators: AML12 cell LDSA assay for probe SAR. The settings on record: AML12 lipid droplet accumulation, BODIPY 493/503 imaging, oleate. An excerpt: NIH Molecular Libraries Probe Production Centers Network [MLPCN] NIH Chemical Genomics Center [NCGC] MLPCN Grant: 1 R03 MH085686-01 Assay Submitter (PI): Beller, Mathias; Max-Planck-Institut fur Biophysikalische Chemie NCGC Assay Overview: Storing lipids as a reservoir for energy or the anabolism of elementary metabolites is a common feature of probably all cells and is conserved from bacteria to humans. The universal cellular lipid storage organelle is the so-called lipid storage droplet (LD). Although ubiquitous, LDs share a simple structure composed of a hydrophobic core that harbors the storage lipids, which is shielded by a droplet-specific phospholipid monolayer to which proteins are attached. The current model of LD biogenesis involves an incorporation of the lipid core into the membrane leaflets of the endoplasmic reticulum (ER) followed by a subsequent budding-like maturation of a LD, which ultimately pinches off. […]
NCGC Assay Protocol Summary: The assay was performed with AML12 cells, using an oleic acid feeding protocol similar to the S3 assay. […] Fluorescence was detected by excitation of the fluorophores with a 488-nm laser on an Acumen Explorer (TTP Lab Tech). […] Cells were detected using channel 3 (575-640 nm) with 5-um width and 100-um depth filters. The ratio of the number of objects in PMT channel 2 over the number of objects in PMT channel 3 was also calculated. […]

Records with an inconclusive call do not appear. The source made the active and inactive calls. Calls come from the whole dose curve; as a rule, active = well fitted curve in the direction sought with a large enough effect; inconclusive = small, poorly fitted or top-dose-only effect, or effect the other way, or another doubt; inactive = no such curve, though single readings can be large or run the other way.

Take `CCC/C=C/C/C=C/C=C/C=N/NN=O`: the Potency is 499 nM (active).
